Each structure is given as a SMILES string. The whole screen tested about 16,000 compounds, of which about 4,000 (25%) were called active. About 26% were inconclusive and are not listed. The call rests on the fitted dose curve; in most records, active means well fitted curve in the direction sought with a large enough effect; inconclusive means small, poorly fitted or top-dose-only effect, or effect the other way; inactive means no such curve, though single readings can be large or run the other way. The list is a sample of the results. More than one record can exist for a structure, and the calls need not agree.
On the % scale 0 is the no-effect control and ±100 the full control effect.

In the assay the target is Cytochrome P450 2C9 (Homo sapiens) (UniProt P11712). As to the kind of experiment: Cytochrome panel assay with activity outcomes. As to conditions: recombinant CYP, pro-luciferin dealkylation, luminescence, p450-cyp2c9; series mostly up to 57.1 µM; activity, negative = inhibition: at the top concentration.
Sequence of Cytochrome P450 2C9 (Homo sapiens) (P11712 whole entry, looked up): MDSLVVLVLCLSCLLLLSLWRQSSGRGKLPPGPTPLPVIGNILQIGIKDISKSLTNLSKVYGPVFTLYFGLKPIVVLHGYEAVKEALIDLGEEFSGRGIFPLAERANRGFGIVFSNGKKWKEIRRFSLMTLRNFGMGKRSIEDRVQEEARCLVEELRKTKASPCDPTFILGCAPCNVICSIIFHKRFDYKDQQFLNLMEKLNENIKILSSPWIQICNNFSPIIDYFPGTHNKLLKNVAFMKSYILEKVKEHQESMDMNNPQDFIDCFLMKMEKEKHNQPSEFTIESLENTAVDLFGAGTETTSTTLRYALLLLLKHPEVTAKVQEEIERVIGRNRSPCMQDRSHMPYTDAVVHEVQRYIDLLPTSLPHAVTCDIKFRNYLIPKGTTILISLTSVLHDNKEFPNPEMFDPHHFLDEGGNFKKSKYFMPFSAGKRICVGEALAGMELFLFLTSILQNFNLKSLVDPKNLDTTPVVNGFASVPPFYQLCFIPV
For `O=C(NNS(=O)(=O)c1ccccc1)c1cccnc1`, the activity, negative = inhibition was 2.91% [at 11.4 µM] (inactive).

As for `CC(=O)O[C@]12CC[N@+]3(C)CCCC[C@@H]3[C-]1Nc1ccccc12`, the activity, negative = inhibition was 2.24% [at 11.4 µM] (inactive). The term AC50 denotes the midpoint of the concentration-response curve, whichever way the signal moves. Take `CN(C)c1ccnc(Oc2ccc(Cl)cc2)c1C#N`: the AC50 is 20 µM (active). Regarding `Cc1ccc(C(=O)/C=C2\NCC(C)NC2=O)cc1` (stereo not drawn), the “activity, negative = inhibition” value is -2.82% (inactive).

On to `COc1ccc(S(=O)(=O)N2CCCCCC2)cc1N(C)S(=O)(=O)c1ccc(Cl)cc1`, for which the concentration at half-maximal activity (AC50) was 4.47 µM (active).

Consider `O=C(N/N=C/c1cccc([N+](=O)[O-])c1)c1cc2c(ccc3ccccc32)o1`, for which the “activity, negative = inhibition” value is 8.69% (inactive). In the case of `NC1(C(=O)O)C[C@@H](C(=O)O)[C@H](C(=O)O)C1`, the AC50 result is “inactive”.

As for `CN(C)c1ccc(/C=N\NC(=O)c2cnc3ccccc3c2)cc1`, the activity, negative = inhibition is -6.78% [at 11.4 µM] (inactive). Consider `CN1C(C(=O)Nc2ccccn2)=C(O)c2ccccc2S1(=O)=O`, for which the AC50 was 3.98 µM (active). Turning to `O=C(NCCN1CCOCC1)c1ccc2ccccc2c1`, the “activity, negative = inhibition” value is 0.564% (inactive).

`CC1=C(\C=C/C(C)=C/C=C\C(C)=C\C(=O)O)C(C)(C)CCC1`: the AC50 is 10 µM (active) and inactive. For `Cc1ccccc1[C@@H](OCCN(C)C)c1ccccc1`, the “activity, negative = inhibition” value was -17.5% (inactive). As for `CC1CCc2c(C(=O)Nc3nccs3)csc2C1` (stereo not drawn), the AC50 was 3.16 µM (active). On to `CNc1nc(-c2cccc(C#N)c2)nc2ccccc12`, for which the activity, negative = inhibition is -18.8% [at 2.29 µM] (inactive).

As for `O=C(c1ccncc1)N1CCC2(CCCN(C(c3ccccc3)c3ccccc3)C2)CC1`, the AC50 is 5.01 µM (active). For `CC1(C)[C@@H]2CC[C@]1(C)[C@@H](OC(=O)CSC#N)C2`, the activity, negative = inhibition was -16.1% [at 11.4 µM] (inactive). Same read-out and setting: the same measure for `O=C1[C@H]2O[C@@H]2[C@@H](O)[C@H]2[C@H]1CCn1c(=O)n(Cc3cc4c(cc3Cl)OCO4)c(=O)n12`: 3.99% [at 11.4 µM] (inactive). Consider `O=S(=O)(NCc1cc(-c2ccc(Cl)cc2)no1)c1ccc(Cl)cc1`, for which the AC50 was 3.98 µM (active). As for `Cc1ccccc1-c1nc(NC2CCNCC2)c2ccccc2n1`, the activity, negative = inhibition is 10.8% [at 2.29 µM] (inactive). Turning to `CC(=O)CC(=O)Nc1ccc2ccccc2c1`, the “activity, negative = inhibition” value was 21.1% [at 11.4 µM] (inactive). With `Cc1ccc(-c2ccc(CCC(=O)O)n2CC2CCCO2)cc1` (stereo not drawn), the “activity, negative = inhibition” value was -16.3% (inactive). In the case of `C=CCSc1nnc(-c2cc3c(-c4ccccc4)nn(C)c3s2)n1C`, the AC50 is 14.1 µM (active).

As to `COc1cccc(NS(=O)(=O)c2ccc3[nH]cc(C(=O)NCCN4CCOCC4)c(=O)c3c2)c1`, the AC50 was 7.94 µM (active). With `CC(C)SC(=N)N`, the “activity, negative = inhibition” value is -9.07% (inactive). Take `Cc1nn(Cc2ccccc2Cl)c(C)c1NC(=O)CCCn1nc(C)c([N+](=O)[O-])c1C`: the “activity, negative = inhibition” value was -26.2% (inactive). Still for that read-out and setting: for `COc1ccc(-n2c(=O)c(-c3ccc(F)cc3)nc3cnc(OC)nc32)cc1` the value was 11.2% (inactive); for `COc1cc(OC)c2c(c1)C(=O)c1cc(OC)cc(OC)c1C2=O`, -2.23% (inactive). For `Cc1c(Br)c([N+](=O)[O-])nn1CC(=O)NCc1cccs1`, the “activity, negative = inhibition” value was -30.1% (inactive). With `COc1ccc2c(C)cc(N3CCOCC3)nc2c1`, the “activity, negative = inhibition” value is 11.4% (inactive). As to `O=C(/C=C/c1ccc2c(c1)OCO2)NCCSCc1cccc(Cl)c1`, the AC50 is 5.01 µM (active). `Cc1ncc(COP(=O)(O)O)c(C)c1O`: the activity, negative = inhibition was 5.34% [at 11.4 µM] (inactive). Turning to `CCn1c(=O)c2c(O)cc(=O)oc2c2ccccc21`, the “activity, negative = inhibition” value is -2.96% (inactive).

As to `CCCCCc1nc2c(=O)[nH]c3ccccc3c2o1`, the “activity, negative = inhibition” value is -15.2% (inactive).

In the case of `Cc1cc(C)c(C#N)c(SCc2cc3c(cc2Cl)OCO3)n1`, the AC50 is 3.16 µM (active). As to `CCc1ccc(Nc2ncccc2C#N)cc1`, the AC50 is 17.8 µM (active).

For `COc1cccc(CSCC(=O)O)c1`, the activity, negative = inhibition was -12.1% [at 11.4 µM] (inactive).

For `COc1cc(/C=C(\C#N)C(=O)c2ccc(O)c(O)c2)cc(I)c1O`, the half-maximal activity concentration (AC50) was 0.501 µM (active). For the compound `O=C(NCCCN1CCCC1=O)Nc1ccc(F)c(Cl)c1`, the AC50 result was “inactive”. As for `O=C(c1ccc([N+](=O)[O-])cc1)[C@@H](Br)[C@@H](Br)c1ccnc2ccccc12`, the half-maximal activity concentration (AC50) was 3.16 µM (active).

As to `COc1ccc(/C=C2\OC(=O)c3c(OC)cccc32)cc1OC`, the “activity, negative = inhibition” value was -28.5% (inactive). As for `COC(=O)C1=C(C)OC(N)=C(C#N)C1c1cc(OC)ccc1OC` (stereo not drawn), the concentration at half-maximal activity (AC50) was 5.01 µM (active). Consider `O=C(O)[C@H]1CCCNC1`, for which the AC50 entry was “inactive”.

As for `Cn1c(=O)c2[nH]c(-c3ccc(S(=O)(=O)O)cc3)nc2n(C)c1=O`, the “activity, negative = inhibition” value is -12.8% (inactive). Turning to `CN1C[C@H](c2ccccc2)C(O)([C@]2(c3ccccc3)CN(C)C[C@@H](c3ccccc3)C2=O)[C@H](c2ccccc2)C1` (stereo partly drawn), the activity, negative = inhibition was 5.9% [at 11.4 µM] (inactive). For the compound `O=C(NCC1COc2ccccc2O1)C1C2C=CC3(CN(Cc4cccs4)C(=O)C13)O2` (stereo not drawn), the AC50 is 31.6 µM (active).

`NCCCc1ccc2oc3ccccc3c2c1`: the activity, negative = inhibition was -10.6% [at 11.4 µM] (inactive). On to `O=c1c(-c2ccc(Cl)cc2)nc2cnc(N3CCNCC3)nc2n1Cc1cccs1`, for which the concentration at half-maximal activity (AC50) is 20 µM (active). In the case of `COc1ccccc1OCCCOc1ccc([N+](=O)[O-])cc1Cl`, the AC50 is 11.2 µM (active).
